Among the data in PubChem BioAssay are composite z-score, composite Z-score and z-score values, retold here.

Calls of active or inactive are those of the source.

For assay [1], the target named is Albumin (Bos taurus) (UniProt P02769). The assay is described as follows: bovine serum albumin binders on microarray, profiling panel, artefact control for SMM control protein annotation, biochemical, small-molecule microarray, Alexa647 label, 635/667 nm fluorescence (AID 1118).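 Further: score merges 667 nm emission intensity and signal-to-noise per printed compound spot.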 The conditions noted are these: BSA-A647 binding, fluorescence 635 nm, higher = more signal.
Sequence of Albumin (Bos taurus) (P02769 whole entry, looked up): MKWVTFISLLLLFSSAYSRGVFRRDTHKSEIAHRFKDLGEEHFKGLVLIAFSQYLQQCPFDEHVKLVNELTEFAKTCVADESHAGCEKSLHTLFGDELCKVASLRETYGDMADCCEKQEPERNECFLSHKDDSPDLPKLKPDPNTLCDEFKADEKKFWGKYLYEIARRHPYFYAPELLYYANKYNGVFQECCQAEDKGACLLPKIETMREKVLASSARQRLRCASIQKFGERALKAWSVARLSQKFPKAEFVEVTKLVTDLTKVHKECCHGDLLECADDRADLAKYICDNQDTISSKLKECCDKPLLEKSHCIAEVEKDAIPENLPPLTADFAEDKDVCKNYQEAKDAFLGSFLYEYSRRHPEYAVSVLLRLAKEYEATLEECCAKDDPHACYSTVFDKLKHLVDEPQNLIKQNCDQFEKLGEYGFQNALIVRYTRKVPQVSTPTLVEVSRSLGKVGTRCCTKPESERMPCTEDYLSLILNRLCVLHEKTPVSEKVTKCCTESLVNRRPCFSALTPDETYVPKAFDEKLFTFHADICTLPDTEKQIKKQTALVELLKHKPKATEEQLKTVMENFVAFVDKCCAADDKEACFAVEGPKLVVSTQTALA

Assay [2] is described as follows: small-molecule microarray binders of probe aXIP, primary screen, biochemical, NeuroSMM set, 635/667 nm fluorescence (AID 1119).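 Further: probe is the protein aXip251-270 applied at 1 µg/mL to compound-printed slides; binding of probe to printed compounds measured as 667 nm fluorescence plus signal to noise.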 The conditions noted are these: higher = more signal, called active from +8 up or from −8 down.
Assay [3] in a line: small-molecule binders of probe aNOTCH3, primary screen, biochemical, small-molecule microarray, 635/667 nm fluorescence (AID 1120).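 Further: probe is a biotin-tagged antibody raised against NOTCH3 rather than NOTCH3 protein; score merges spot fluorescence near 667 nm with spot signal to noise.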 To be noted: higher = more signal.
Assay [4] in a line: small-molecule binders of probe aNOTCH2, primary screen, biochemical, small-molecule microarray, 635/667 nm fluorescence (AID 1121).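 Further: score merges feature fluorescence read at 667 nm with its signal to noise.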 To be noted: higher = more signal.
Assay [5] has as its target Carbonic anhydrase 2 (Homo sapiens) (UniProt P00918). Nature of the assay: CAII small-molecule binders, profiling panel, biochemical, small-molecule microarray, Alexa647-labelled CAII (AID 1122). To be noted: CAII-A647 binding fluorescence, higher = more signal.
Assay [6] can be described thus: COS7 lysate on small-molecule microarray, probe aHis, 635 nm (AID 1123).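 Further: z-score combines 667nm fluorescence intensity with signal-to-noise per printed compound spot.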 The conditions noted are these: COS7 cell lysate, fluorescence, higher = more signal.
A short description of assay [7]: compound binding in COS7 lysate, probe aLAP1, primary screen, cell lysate, small-molecule microarray (AID 1124).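 Further: lysate comes from COS7 cells expressing LAP1 and is applied at 0.3 µg/mL; score merges spot fluorescence near 667 nm with signal-to-noise over triplicate slides.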 To be noted: probe aLAP1, fluorescence, higher = more signal.
Assay [8] has as its system Sam68 (KHDRBS1). The assay is described as follows: Sam68 small-molecule binders, primary screen, biochemical, small-molecule microarray, 635 nm fluorescence (AID 1125).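 Further: score merges 667 nm channel intensity with signal to noise over triplicate slides.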 To be noted: small-molecule microarray binding, higher = more signal.
Assay [9] deals with Chordin-like protein 2 (CHRDL2). Nature of the assay: CHRDL2 small-molecule binders, primary screen, biochemical, small-molecule microarray, 635 nm fluorescence (AID 1126).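 Further: printed compound slides probed with Chrdl2 protein at 4 µg/mL for 1 h at 4 C; score merges 667 nm emission intensity with signal to noise over three replicate slides.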 To be noted: small-molecule microarray binding, fluorescence 635 nm; higher = more signal.
The target in assay [10] is Concanavalin-A (Canavalia ensiformis) (UniProt P02866). Nature of the assay: ConA small-molecule binders, primary screen, artefact control for SMM control protein annotation, biochemical, small-molecule microarray, Alexa647 label, 635 nm (AID 1127).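 Further: z combines 667 nm emission intensity with signal-to-noise across three replicate slides.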 To be noted: ConA-A647 binding fluorescence, higher = more signal.
Sequence of Concanavalin-A (Canavalia ensiformis) (P02866 whole entry, looked up): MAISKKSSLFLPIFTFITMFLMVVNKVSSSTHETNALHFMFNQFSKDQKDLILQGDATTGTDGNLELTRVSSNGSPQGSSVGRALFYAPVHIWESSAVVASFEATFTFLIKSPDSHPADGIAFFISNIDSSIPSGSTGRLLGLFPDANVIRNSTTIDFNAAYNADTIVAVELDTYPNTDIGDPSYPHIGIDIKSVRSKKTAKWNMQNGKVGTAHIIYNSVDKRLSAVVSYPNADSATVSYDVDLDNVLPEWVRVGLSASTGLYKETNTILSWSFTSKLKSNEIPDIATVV
A short description of assay [11]: anti-His antibody binders, primary screen, artefact control for SMM control protein annotation, biochemical, small-molecule microarray, 635 nm fluorescence (AID 1128).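 Further: score merges feature fluorescence with signal-to-noise for each printed compound spot.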 The conditions noted are these: anti-His Alexa647 antibody binding, higher = more signal.
Assay [12] deals with Human papillomavirus type 1a E7 protein (residues 1-88). Nature of the assay: HPV1a E7 small-molecule binders, primary screen, biochemical, small-molecule microarray, residues 1-88, 635 nm (AID 1129). To be noted: small-molecule microarray binding, fluorescence 635 nm; higher = more signal.
Assay [13] deals with Focal adhesion kinase 1 (Homo sapiens) (UniProt Q05397). Nature of the assay: small-molecule microarray binders of FAK, primary screen, biochemical, 635/667 nm fluorescence, BSA, DTT (AID 1130).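 Further: composite of spot emission at 667 nm and signal to noise over triplicate slides.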 The conditions noted are these: PTK2 binding, 635 nm fluorescence, higher = more signal.
Sequence of Focal adhesion kinase 1 (Homo sapiens) (Q05397 whole entry, looked up): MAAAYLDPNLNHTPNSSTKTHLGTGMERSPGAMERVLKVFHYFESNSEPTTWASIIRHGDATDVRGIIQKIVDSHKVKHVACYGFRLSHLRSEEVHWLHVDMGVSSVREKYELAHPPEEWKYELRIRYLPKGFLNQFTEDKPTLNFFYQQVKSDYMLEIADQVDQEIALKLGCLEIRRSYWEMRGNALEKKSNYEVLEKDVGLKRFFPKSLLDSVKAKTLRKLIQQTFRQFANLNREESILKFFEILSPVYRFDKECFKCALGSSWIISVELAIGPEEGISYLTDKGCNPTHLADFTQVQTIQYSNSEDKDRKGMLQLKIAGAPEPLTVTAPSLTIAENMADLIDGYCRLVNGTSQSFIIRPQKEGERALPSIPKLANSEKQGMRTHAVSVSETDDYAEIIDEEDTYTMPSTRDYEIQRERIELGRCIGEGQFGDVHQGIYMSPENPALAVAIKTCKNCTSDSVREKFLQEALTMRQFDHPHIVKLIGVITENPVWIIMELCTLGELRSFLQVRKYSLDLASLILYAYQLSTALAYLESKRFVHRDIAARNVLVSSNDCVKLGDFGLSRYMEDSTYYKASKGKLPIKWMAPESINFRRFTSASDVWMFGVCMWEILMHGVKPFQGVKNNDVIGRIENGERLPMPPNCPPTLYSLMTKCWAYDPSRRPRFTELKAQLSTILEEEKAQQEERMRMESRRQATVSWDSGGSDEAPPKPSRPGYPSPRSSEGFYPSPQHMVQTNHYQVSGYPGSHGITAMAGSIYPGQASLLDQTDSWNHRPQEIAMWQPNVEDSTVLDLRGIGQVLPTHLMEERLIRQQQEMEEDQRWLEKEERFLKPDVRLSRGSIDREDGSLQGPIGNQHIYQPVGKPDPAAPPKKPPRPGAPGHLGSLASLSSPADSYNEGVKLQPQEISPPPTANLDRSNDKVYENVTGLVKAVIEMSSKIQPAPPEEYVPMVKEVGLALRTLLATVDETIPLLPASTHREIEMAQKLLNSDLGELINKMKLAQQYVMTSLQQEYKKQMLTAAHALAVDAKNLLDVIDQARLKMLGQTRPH
Assay [14] relates to Fibrinogen (Alexa647-labelled). The assay is described as follows: fibrinogen binders on compound microarrays, profiling panel, artefact control for SMM control-protein annotation, biochemical, small-molecule microarray, 635/667 nm fluorescence (AID 1131).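 Further: z-score merges 667 nm fluorescence with per-spot signal-to-noise over triplicate slides.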 The conditions noted are these: fibrinogen-A647 binding fluorescence, higher = more signal.
The target of assay [15] is Follistatin (Homo sapiens) (UniProt P19883). Nature of the assay: follistatin binders on small-molecule microarrays, primary screen, biochemical, small-molecule microarray, 635/667 nm fluorescence (AID 1132). To be noted: FST binding, 635 nm fluorescence, higher = more signal.
Sequence of Follistatin (Homo sapiens) (P19883 whole entry, looked up): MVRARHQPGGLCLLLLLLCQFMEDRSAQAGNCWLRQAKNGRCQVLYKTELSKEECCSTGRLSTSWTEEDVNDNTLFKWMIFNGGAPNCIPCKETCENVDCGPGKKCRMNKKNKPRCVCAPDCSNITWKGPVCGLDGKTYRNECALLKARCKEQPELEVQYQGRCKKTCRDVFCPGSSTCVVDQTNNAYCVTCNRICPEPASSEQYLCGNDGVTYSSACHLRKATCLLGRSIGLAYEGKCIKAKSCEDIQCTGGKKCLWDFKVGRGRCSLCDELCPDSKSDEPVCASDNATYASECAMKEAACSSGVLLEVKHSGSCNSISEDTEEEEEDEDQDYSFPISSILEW
In assay [16] the target is Fibroblast growth factor 2 (Homo sapiens) (UniProt P09038). The assay is described as follows: FGF2 binders on small-molecule microarrays, primary screen, biochemical, small-molecule microarray, 635/667 nm fluorescence (AID 1133). The conditions noted are these: small-molecule microarray binding, FGF2, fluorescence 635/667; higher = more signal.
Sequence of Fibroblast growth factor 2 (Homo sapiens) (P09038 whole entry, looked up): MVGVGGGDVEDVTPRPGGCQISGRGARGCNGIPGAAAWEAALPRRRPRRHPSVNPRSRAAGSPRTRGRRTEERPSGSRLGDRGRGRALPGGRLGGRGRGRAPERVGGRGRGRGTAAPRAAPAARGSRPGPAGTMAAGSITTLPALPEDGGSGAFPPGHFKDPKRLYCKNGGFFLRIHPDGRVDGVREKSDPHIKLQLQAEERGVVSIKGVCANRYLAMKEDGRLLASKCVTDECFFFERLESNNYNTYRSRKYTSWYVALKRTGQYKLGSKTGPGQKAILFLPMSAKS
A short description of assay [17]: mitochondrial membrane potential change in A549 cells, profiling panel, cell-based, JC-1 fluorescence, basal, 24 h, 100 nL (AID 1138).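 Further: A549 lung adenocarcinoma cells under basal conditions with no added stimulus; test concentration not given here.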 The conditions noted are these: higher = more signal.
For assay [18], the system named is Lefty1. Nature of the assay: Lefty1 binders on small-molecule microarrays, primary screen, biochemical, small-molecule microarray, 635/667 nm fluorescence (AID 1139). The conditions noted are these: small-molecule microarray binding, fluorescence 635/667; higher = more signal.
Assay [19] deals with wheat germ agglutinin (Triticum aestivum), Alexa647-labelled. The assay is described as follows: wheat germ agglutinin binders on compound microarrays, profiling panel, artefact control for SMM control-protein annotation, biochemical, small-molecule microarray, 635/667 nm fluorescence (AID 1140).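 Further: score merges 667 nm feature emission with signal to noise over triplicate slides.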 The conditions noted are these: WGA-A647 binding, 635 nm fluorescence, higher = more signal.

In assay [20] the target is Luciferin 4-monooxygenase (Photinus pyralis) (UniProt P08659). Nature of the assay: firefly luciferase enzyme inhibitors, primary screen, biochemical, luminescence, purified enzyme, 2006 set (AID 1141).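 Further: cell-free assay with purified firefly luciferase at 100 ng per well in PBS; test concentration not given here.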 To be noted: SteadyGlo luminescence, 30 min, higher = more signal, called active from +8 up or from −8 down.
Sequence of Luciferin 4-monooxygenase (Photinus pyralis) (P08659 whole entry, looked up): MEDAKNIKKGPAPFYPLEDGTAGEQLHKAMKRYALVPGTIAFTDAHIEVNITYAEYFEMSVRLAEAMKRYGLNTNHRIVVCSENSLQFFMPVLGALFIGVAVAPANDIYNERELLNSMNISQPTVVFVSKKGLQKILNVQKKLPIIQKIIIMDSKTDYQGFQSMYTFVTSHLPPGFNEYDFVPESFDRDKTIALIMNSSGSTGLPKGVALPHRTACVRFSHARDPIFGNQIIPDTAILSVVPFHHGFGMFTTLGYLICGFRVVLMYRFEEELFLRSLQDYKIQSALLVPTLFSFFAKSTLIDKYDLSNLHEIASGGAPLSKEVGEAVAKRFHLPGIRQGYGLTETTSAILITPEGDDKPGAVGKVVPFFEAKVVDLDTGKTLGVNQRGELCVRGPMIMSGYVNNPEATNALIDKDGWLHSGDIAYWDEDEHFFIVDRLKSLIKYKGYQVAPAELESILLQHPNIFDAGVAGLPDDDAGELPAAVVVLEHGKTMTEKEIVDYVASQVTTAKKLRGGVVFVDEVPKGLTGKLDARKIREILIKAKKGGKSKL

As to `[N-]=[N+]=NCc1ccccc1[C@H]1OC(c2ccc(OCCCO)cc2)=N[C@@]1(CCS(=O)(=O)c1ccccc1)C(=O)N1CCCCC1`, the composite z-score is 1.05 in [1]; 0.268 in [3]; 0.0562 in assay [4]; 0.753 in [5]; 2.83 in [6]; 0.512 in assay [7]. Besides, the composite z-score in assay [8] was 1.31; in [9] it was -0.565; in assay [10] it was 1.2; in assay [11], 2.98; in assay [12], 1.23; in [13] it was 1.12. Also, the composite z-score in assay [14] was 1.02; in assay [15] it was 1.1; in assay [16] it was 0.227; in assay [18], 0.53; in assay [19], 1.44. Also, the composite Z-score in assay [2] was 0.32 (inactive). Moreover, the z-score is -1.16 in assay [17] and -0.844 (inactive) in assay [20].

On to `O=C1OCC=C[C@H]2OC34C=CCN(c5ccc(Cl)cc5)C(=O)[C@H]3N(CCO)C(=O)[C@@H]4[C@@H]12` (stereo not given in full), for which the composite z-score is -0.212 in [1]; -0.306 in assay [3]; -0.211 in assay [4]; 0.903 in [5]; 2.81 in assay [6]; 0.0653 in assay [7]. Besides, the composite z-score is -0.381 in assay [8]; -1.52 in assay [9]; -0.606 in assay [10]; 0.745 in assay [11]; -0.658 in assay [12]; -0.588 in [13]. The composite z-score in [14] was -1.36; in assay [15] it was -1.12; in assay [16], -1.06; in assay [18], -0.78; in [19], -0.729. Further, the composite Z-score in [2] is 0.703 (inactive). For the same molecule, the z-score in assay [17] was 0.805; in [20] it was -0.386 (inactive).

With `O=C1N(Cc2ccccc2)Cc2ccccc2[C@@H]2OC(c3ccc(OCCCO)cc3)=N[C@]12CCS(=O)(=O)c1ccccc1`, the composite z-score is -0.0561 in assay [1]; 0.0876 in assay [3]; 0.0607 in assay [4]; 0.484 in assay [5]; 2.23 in assay [6]; 0.0984 in assay [7]. Besides, the composite z-score is 1.25 in [8]; 0.068 in [9]; 0.888 in [10]; 0.624 in assay [11]; 1.19 in [12]; 0.389 in assay [13]. In addition, the composite z-score was 0.768 in assay [14]; 0.953 in [15]; 1.4 in assay [16]; -0.0333 in assay [18]; 1.04 in [19]. For the same molecule, the composite Z-score in assay [2] was 1.52 (inactive). Moreover, the z-score in assay [17] is -0.461; in assay [20], -0.929 (inactive).

As for `CC(C)C[C@@H]1NC(=O)[C@@H]2C[C@H](C(=O)NCCCCN(C)C)[C@H](c3cccc(OCCO)c3)N2C1=O`, the composite z-score in [1] is 0.434; in assay [3] it was -0.245; in assay [4] it was -0.132; in assay [5], 0.466; in assay [6], 1.63; in [7], 0.613. Further, the composite z-score in assay [8] is 0.505; in assay [9], 0.175; in assay [10], 0.129; in [11] it was -0.421; in assay [12] it was -0.46; in [13], 0.392. For the same molecule, the composite z-score in [14] was -1.81; in [15], 0.787; in assay [16], 0.549; in assay [18], 0.24; in [19] it was 0.779. Moreover, the composite Z-score in assay [2] was 0.157 (inactive). Also, the z-score in assay [17] is -0.57; in assay [20], 0.857 (inactive).

On to `O=C1O[C@@H](c2ccccc2)[C@@H](c2ccccc2)N2[C@@H](c3ccc(OCCO)cc3)[C@]3(C(=O)Nc4ccccc43)[C@@H](C(=O)O)[C@H]12`, for which the composite z-score in [1] is -0.0883; in assay [3], 1.09; in assay [4], 0.464; in [5], 0.745; in assay [6], 1.03; in assay [7], 0.741. Further, the composite z-score in [8] is 0.428; in [9], -0.12; in assay [10], 0.539; in [11], 2.37; in [12], 0.177; in assay [13], -0.0546. Further, the composite z-score in [14] is 0.679; in assay [15], 0.197; in assay [16], -0.406; in assay [18], 0.044; in assay [19], 0.125. Further, the composite Z-score in assay [2] was -0.24 (inactive). Also, the z-score in assay [17] is -0.75; in assay [20], -1.43 (inactive).
